High-throughput results: PubChem BioAssay, National Center for Advancing Translational Sciences (NCATS)
PTAP TSG101 blk = blocks PTAP/TSG101 interaction to inhibit HIV-1 budding; Fluorescence polarization, FITC-PTAP peptide / Tsg101 binding; Potency, µM (highest dose often 115 µM), hits mostly inhibitors; 340,000 tested, under 10 active; AID 493005; active = well fitted inhibition curve with a large enough effect in the main read-out, with a control signal flat, not every such curve was filed as active; inconclusive = small, poorly fitted or top-dose-only effect, or effect the other way, or a change in a side signal; inactive = no such curve, though single readings can be large or run the other way
Target sequence (Q99816 whole entry, looked up): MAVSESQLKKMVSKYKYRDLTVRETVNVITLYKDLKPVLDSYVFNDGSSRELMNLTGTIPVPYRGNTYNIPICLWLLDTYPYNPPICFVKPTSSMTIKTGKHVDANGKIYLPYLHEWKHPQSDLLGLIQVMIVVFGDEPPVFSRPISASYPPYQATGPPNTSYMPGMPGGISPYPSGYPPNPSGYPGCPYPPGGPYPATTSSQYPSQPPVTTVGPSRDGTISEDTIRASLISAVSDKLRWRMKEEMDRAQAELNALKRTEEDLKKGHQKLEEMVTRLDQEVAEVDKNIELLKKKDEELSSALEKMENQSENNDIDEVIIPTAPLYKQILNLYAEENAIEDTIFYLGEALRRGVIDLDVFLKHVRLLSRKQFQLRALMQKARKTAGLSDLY
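Compounds were pin-transferred onto Tsg101 binding domain (10 uM final) in HEPES pH 7.5 buffer, then FITC-PTAP peptide was added at 50 nM final. After 20 min at RT, polarization reported peptide displacement across a qHTS concentration series.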
Tb PFK inh = inhibitors of T. brucei phosphofructokinase. Potency, µM (series often up to 57.5 µM), actives largely listed as inhibitors. actives 0.17% (n = 330,000). AID 485367. O15648. T. brucei PFK, ADP-Glo luminescence; active = well fitted inhibition curve with a large enough effect; inconclusive = small, poorly fitted or top-dose-only effect, or effect the other way; also: nearly all actives have a fitted effect of over 60% in size
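ADP-Glo luminescence quantified ADP after 45 min at room temperature, with 1.25 nM T. brucei PFK, 0.1 mM ATP and 0.5 mM fructose-6-phosphate in pH 8.0 TEA buffer. qHTS titrations up to 57 µM; curves classified by quality.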
hERG WT inh = inhibitors of human wildtype KCNH2 potassium channel; U2OS, BacMam KCNH2, thallium flux FluxOr; active compounds read low; Q12809; actives 0.37% (n = 340,000); AID 720551; activity change, % at 1.84 µM;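 active = maximum activity change below -70%; inconclusive = maximum activity change between -70% and -50%; inactive = maximum activity change above -50%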
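U2OS cells transduced with wild-type KCNH2 virus are loaded with FluxOr dye for 45 min, and thallium flux is measured in kinetic reads before and after stimulation buffer. Rate constants are normalized to DMSO controls.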
KCNH2 3.1 block = inhibitors of human KCNH2 3.1 potassium channel isoform | activity change, % (tested at about 1.8 µM) | U2OS KCNH2 3.1, thallium flux FluxOr; active compounds read low | actives 0.95% (n = 340,000);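 active = maximum activity change below -70%; inconclusive = maximum activity change from -70% to -50%; inactive = maximum activity change above -50%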;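 also: thallium influx rate constant from kinetic fluorescence after stimulation buffer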
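Thallium flux via FluxOr fluorescence (Red40 quencher, 45 min loading) in U2OS cells virally expressing the KCNH2 3.1 isoform (1.77 x 10^8 /mL virus, overnight at 37 C). Rate constants from 2-min kinetic reads post-stimulation, normalised to positive and negative controls.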
Numbers stand for hits; i = inactive; ? = inconclusive; nt = no result shown. An excerpt weighted towards active compounds, which were near 1.2% of everything screened.

SMILES	PTAP TSG101 blk	Tb PFK inh	hERG WT inh	KCNH2 3.1 block
CCc1ccc(NC(=O)CSc2nc3ccccc3c(=O)n2CCCN2CCC(C)CC2)cc1	i	i	-135	-97
O=C(c1cccc(S(=O)(=O)N2CCOCC2)c1)N(Cc1ccc(F)cc1)Cc1ccco1	i	i	i	-135
CNC(=O)C(=O)NCC1OCCN1S(=O)(=O)c1ccc(C)cc1 (stereo not drawn)	nt	i	-207.2	i
COc1ccccc1C1CCN(Cc2ccc3ccccc3c2)CC1	i	i	-209	-188
COC(=O)CCN1CCC2CC1c1cc(N3CCCCC3)ccc12 (stereo not drawn)	nt	nt	i	i
Cc1cccc(N2CCN(C(=S)Nc3ccc4nc(N5CCOCC5)cc(C)c4c3)CC2C)c1 (stereo not drawn)	i	i	i	-76
CC1(C)Oc2ccc(NC(=O)C3COc4ccccc4O3)cc2O1 (stereo not drawn)	i	i	-144.7	-172.2
Cc1cccc(C[C@H](C(=O)O)N2C(=O)c3ccc(C(=O)O)cc3C2=O)c1	nt	i	nt	nt
C/C(=N\O)C(C)(C)Nc1ccc(Br)cc1	i	i	i	i
CNC(=O)CSc1nnc(-c2ccco2)n1-c1cc(C)ccc1C	i	i	-140	i
CCCCCCC(=O)N1C/C=C\C(c2ccc(OC)cc2)N(Cc2ccc(F)cc2)C(=O)[C@H]1Cc1ccccc1 (stereo partly drawn)	i	i	i	i
CCC(CC)NC(=O)Nc1ccccc1C(F)(F)F	i	i	-111.6	i
CC(=O)c1c(OCC(=O)O)ccc2c(C)cc(=O)oc12	i	nt	i	-117.0
COc1ccc(S(=O)(=O)N2CCN(CC(=O)Nc3ccccc3Cl)CC2)cc1	i	i	i	-88
Cc1cc(NC(=O)CCCN2C(=O)c3cccnc3C2=O)ccc1Br	i	i	i	-72
O=C(Nc1ccc(N2CCN(C(=O)c3ccccc3)CC2)cc1)c1ccc(Br)o1	i	i	i	i
Cc1ccccc1CC(=O)Nc1sc(C(C)C)cc1C(=O)N1CCOCC1	i	i	i	i
CCOc1ccccc1C(=O)NC(C(=O)NCCc1ccccn1)C(C)C (stereo not drawn)	i	i	i	i
COc1ccc(C(c2c(O)nc[nH]c2=O)c2c(O)nc[nH]c2=O)cc1	i	i	i	i
CCOC(=O)Cc1nn[nH]n1	i	i	i	-128
NC(=O)CCN1CCN(CCOC2Cc3cc(Cl)ccc3Sc3ccccc32)CC1 (stereo not drawn)	i	i	i	i
Cc1ccc(C(=O)N/C(=C\c2ccccc2)C(=O)NCCCn2ccnc2)cc1	i	i	-125.0	-105.4
CCc1ccc2[nH]c(=O)c(CN(Cc3nnnn3C3CCCC3)C3CCCCC3)cc2c1	i	i	i	-189
O=C(Nc1ccc(OCC(=O)N2CCOCC2)cc1)Nc1cccc(Cl)c1	i	i	i	-82.2
CCOc1ccc(S(=O)(=O)Nc2ncn[nH]2)cc1	i	i	i	i
SMILES	PTAP TSG101 blk	Tb PFK inh	hERG WT inh	KCNH2 3.1 block
COc1ccc2c(c1OC)CN(C)CCc1cc3c(cc1C(=O)C2)OCO3	i	i	i	-83.5
Cc1ccc(S(=O)(=O)N2CCN(Cc3ccccc3)CC2)cc1	i	i	i	i
Cc1cccc(CN2CCCC(C(=O)Nc3ccccc3Oc3cccnc3)C2)c1 (stereo not drawn)	i	i	i	i
Cc1ccc(C)c(N2CCN(C(=S)Nc3ccc4nc(N5CCN(C)CC5)cc(C)c4c3)CC2)c1	i	i	-115	-90
N=c1c(C(=O)NC2CCCC2)cc2c(=O)n3ccccc3nc2n1Cc1ccccc1	i	i	i	-77
CCCCNc1c(-c2ccc(SC3CCCCC3)cc2)nc2ccccn12	i	i	?	-81
Cc1ccc(CNC(=O)c2ccc(Cl)c(S(N)(=O)=O)c2)n1C	i	i	i	i
Nc1nc2ccccc2n1/N=C/c1cccnc1	i	nt	i	i
CN1CCN(S(=O)(=O)c2cccc(C(=O)NCc3ccccc3Cl)c2)CC1	i	i	i	i
COc1ccc(C)cc1NC(=O)CCN1CCCC1	i	i	i	i
CCOC1(C)OCC(=O)[C@]2(CCC3C4CCC5=CC(=O)C=CC5(C)C4C(=O)CC32C)O1 (stereo partly drawn)	i	i	i	i
Cc1ccc(NC(=S)NCc2ccc3c(c2)cc(C)n3C)c(C)c1	i	i	nt	-103.5
COc1ccc(NC(=O)CN2CCN(CC(=O)Nc3ccc(OC)cc3)CC2)cc1	i	i	-92	-108
O=C1CCC2(CCCC2)c2ccccc21	nt	nt	i	i
